Most compounds without a hit are left out; they make up all but 17% or so of the library.
TGFb inhibitor – qHTS for Inhibitors of TGF-b. HepG2 CAGA-GFP TGF-b/SMAD3 reporter, GFP fluorescence, 18 h; TGF-beta stimulated, 500 pg/mL final. Potency, µM (highest dose often 46.1 µM), inactives show at the highest dose activity, negative = inhibition, most hits filed as inhibitors. 410,000 compounds, 1.2% hits. AID 588855, 2011; further: on the % scale 0 is the no-effect control and ±100 the full control effect; nearly all actives have a fitted effect of over 65% in size
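Smad-responsive CAGA-GFP expression was quantified in HEPG2 cells exposed to compounds and 500 pg/mL final TGF-beta for 18 h at 37 degrees C; unstimulated wells defined full inhibition.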
HT1080NT lethal – qHTS for induction of synthetic lethality in tumor cells producing 2HG: qHTS for the HT-1080-NT fibrosarcoma cell line. HT-1080-NT fibrosarcoma viability, CellTiter-Glo ATP luminescence, 48 h. Potency, µM (top dose mostly 46.1 µM), for inactives: at the highest dose activity, negative = less viability, most hits filed as cytotoxic. 360,000 compounds, 1.6% hits. AID 686970, 2013;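 further: NT is the 2HG producing partner of a matched IDH1 knockdown line; 0% = DMSO-treated cells and -100% = media-only wells without cells; nearly all actives have a fitted effect of over 55% in size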
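HT-1080-NT; 750 cells/well; 5% FBS RPMI; 48 h compound, 37 degrees C; CellTiter-Glo luminescence; curve fitting and curve-class assignment.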
DT40 TDP1 CPT – qHTS for Inhibitors of human tyrosyl-DNA phosphodiesterase 1 (TDP1): qHTS in cells in presence of CPT; chicken DT40 Tdp1-/-;hTDP1 cells + 20 nM CPT, ATP luminescence, 48 h; Potency, µM (doses to about 46.2 µM), without a hit: at the top dose activity change, negative = growth inhibition, hits mostly inhibitors; 420,000 compounds, 12% hits; further: on the % scale 0 is the no-effect control and ±100 the full control effect; nearly all actives have a fitted effect of over 55% in size
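Cell growth measured by CellTiter-Glo luminescence after a minimum 48 h, 37 C compound exposure with 20 nM CPT in Tdp1-knockout DT40 cells stably expressing hTDP1, seeded 400/well; qHTS titration format.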
HT1080 IDH1KD tx – qHTS for induction of synthetic lethality in tumor cells producing 2HG: qHTS for the HT-1080-IDH1KD cell line; Potency, µM (top dose mostly 46.1 µM), without a hit: top-dose activity, negative = toxicity, usual class: cytotoxic; AID 686971, 2013; HT-1080 IDH1 knockdown viability, ATP luminescence, 48 h; 360,000 compounds, 2% hits;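 further: 0% = DMSO wells and -100% = cell-free medium wells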
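Viability of IDH1-knockdown HT-1080 fibrosarcoma cells was assessed by CellTiter-Glo after 48 h at 37 °C with titrated compound; concentration-effect curves were classified by fit quality and response size.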
DT40 TDP1 no CPT – qHTS for Inhibitors of human tyrosyl-DNA phosphodiesterase 1 (TDP1): qHTS in cells in absence of CPT; AID 686978, 2013; Potency, µM (top dose mostly 46.2 µM), without a hit: top-dose activity change, negative = growth inhibition, usual class: inhibitors; 420,000 compounds, 15% hits; DT40 Tdp1-/- hTDP1 cells, no CPT, ATP luminescence, 48 h; further: on the % scale 0 is the no-effect control and ±100 the full control effect; nearly all actives have a fitted effect of over 55% in size
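Readout: luminescence from CellTiter-Glo after 30 min in the dark at RT. Cells: DT40 Tdp1-/- with stable hTDP1, 400/well. Exposure: compounds alone, ≥48 hr, 37 °C.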
HepG2 tox – qHTS for Inhibitors of TGF-b: Cytotox Counterscreen; HepG2 CAGA-GFP viability, ATP luminescence, 18 h; Potency, µM (top dose mostly 46.1 µM), without a hit: at the highest dose activity change, negative = cytotoxicity, hits mostly cytotoxic; 410,000 compounds, 0.76% hits; AID 588856, 2011
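HepG2 CAGA-GFP cells (1000/well, DMEM with 1% FBS) received compound, then TGF-beta at 500 pg/mL final, and were incubated 18 hours at 37 degrees C. Viability was read by CellTiter-Glo luminescence. Media-only wells were set as complete cell-killing and DMSO as no toxicity.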
Numbers without * were called inactive; ? = inconclusive; · = no result shown; [ ] = remark or other dose. The call rests on the fitted dose curve; in most records, active means well fitted curve in the direction sought with a large enough effect; inconclusive means small, poorly fitted or top-dose-only effect, or another doubt; inactive means no such curve, though single readings can be large; an effect the other way counts as inactive or inconclusive. Potency means the concentration at half of the fitted maximal effect.

SMILES	TGFb inhibitor	HT1080NT lethal	DT40 TDP1 CPT	HT1080 IDH1KD tx	DT40 TDP1 no CPT	HepG2 tox
CCc1ccc(C2=CC(c3cccc(Br)c3)n3nnnc3N2)cc1 (stereo unspecified)	-5%	·	18µM*	·	15µM*	-52%
O=C(COc1ccc(Cl)cc1)N1N=C(c2cccs2)CC1c1ccco1 (stereo unspecified)	-3%	-15%	26µM*	-5%	16µM*	-15%
Cc1ccc(SCC(=O)OCC(=O)N(CCC#N)c2ccccc2)cc1	2%	-2%[9.24 µM]	-18%	-2%	-16%	-5%
O=C(c1ccc(NS(=O)(=O)c2cccc([N+](=O)[O-])c2)cc1)N1CCN(C(=O)c2ccco2)CC1	-5%	-3%	-3%	0%	0%	-3%
COc1ccc(-c2cn3cc(Br)cnc3n2)cc1	1%	-1%	26µM*	-3%	?	-5%
Cc1cc(N/N=C/c2ccc([N+](=O)[O-])o2)nc2ccccc12	7%	-12%	18µM*	-14%	18µM*	-56%
COc1ccc(-c2cc(-c3cc(C)ccc3O)[nH]n2)cc1	?	3.7µM*	?	?	?	-44%
CCN1N=C(c2ccccc2)Cn2c1nc1ccccc12	19%	-9%	?	-12%	16µM*	-8%
CCOC(=O)C1CCCN(c2nc3ccccc3nc2C(C#N)C(=O)OC(C)COC)C1 (stereo unspecified)	-5%	0%	-15%	4%	?	-2%
O=C(COC(=O)COc1ccc(Cl)cc1Br)NC1CCCC1	-3%	0%	-18%	12%	2%	-6%
CCOC(=O)c1c(C)[nH]c(C)c1C(=O)COC(=O)[C@@H]1CCCN1S(=O)(=O)c1ccc(Cl)cc1	3%	-3%[9.24 µM]	15µM*	9%	13µM*	-16%
CC(C)c1ccc(CNCCSc2nnnn2-c2ccccc2)cc1	-50%	·	16µM*	·	26µM*	-23%
CC(C)C1C(=O)N(Cc2cn(CCC3OCCO3)nn2)CCS(=O)(=O)N1Cc1ccc(-c2ccc(F)cc2Cl)cc1 (stereo unspecified)	?	?	?	?	21µM*	6%
Clc1ccc2c(Cl)cc[n+](CCC3CCCCC3)c2c1	0%	·	?	·	?	-2%
Cc1c(Cl)cnc(NC(=O)COC(=O)c2cccc(S(=O)(=O)N3c4ccccc4CC3C)c2)c1Cl (stereo unspecified)	5%	-1%	?	8%	?	9%
O=C(NCc1c(Cl)cccc1Cl)c1[nH]c(C(F)(F)F)nc1-c1ccccc1	?	-11%	1%	-12%	-14%	-14%
Cc1c(Cl)cccc1NC(=O)CC1Oc2ccccc2NC1=O (stereo unspecified)	0%	1%	2%	6%	-2%	0%
O=C1CCC/C=C/C[C@@H](CC(=O)N(CCO)Cc2ccccc2)C(=O)NC[C@@H](c2ccccc2)O1	-10%	4%	6%	1%	-27%	-11%
CCCCS(=O)CC(O)CSc1nc(-c2ccc(OC)cc2)cc(-c2ccccc2)c1C#N (stereo unspecified)	?	·	?	·	-19%	-55%
COC(=O)c1cc(C)nc(Nc2nc(C(N)Cc3ccc(F)cc3)cs2)n1 (stereo unspecified)	?	-4%	?	4%	-25%	-39%
COc1cc(NC(=O)COc2ccc(-n3ccnc3)cc2)cc(OC)c1	-11%	-27%	?	-26%	?	-2%
CCOC(=O)c1c(SCCN2CCCCC2)n(-c2ccccc2)c(=S)n(-c2ccccc2)c1=O	0%	1%	2.9µM*	-2%	4.1µM*	0%
Cn1nnnc1SCCNCc1ccccc1OCc1ccc(F)cc1	14%	-3%	-7%	0%	-11%	1%
Cn1c(N)c(C(=O)COC(=O)c2ccccc2C(=O)c2ccc(Cl)c([N+](=O)[O-])c2)c(=O)n(C)c1=O	?	?	?	?	18µM*	-7%
COc1ccccc1-c1c(-c2ccc(OCC(=O)NN)cc2O)n[nH]c1C(F)(F)F	-14%	-6%	9.2µM*	-4%	13µM*	-27%
SMILES	TGFb inhibitor	HT1080NT lethal	DT40 TDP1 CPT	HT1080 IDH1KD tx	DT40 TDP1 no CPT	HepG2 tox
CC[C@]1(O)C[C@@H]2CN(CCc3c([nH]c4ccccc34)[C@](C(=O)OC)(c3cc4c(cc3OC)N(C=O)[C@H]3[C@@](O)(C(=O)OC)[C@H](C(=O)OC)[C@@]5(CC)C=CCN6CC[C@]43[C@H]65)C2)C1	·	·	0.027µM*	·	0.019µM*	·
COCC(=O)Nc1cc(C(=O)N2CCN(c3ccccc3)CC2C)c2c(c1)nc(-c1ccncc1)n2C (stereo unspecified)	·	·	-6%[9.04 µM]	·	-15%	·
CC(C)(C)OC(=O)NCc1ccc(NC(=O)c2nc[nH]c2C(=O)NCCCCNC(=O)c2[nH]cnc2C(=O)Nc2ccc(CNC(=O)OC(C)(C)C)cc2)cc1	-21%	13%	4.1µM*	11%	2.9µM*	2%
CC[C@]12c3[nH]c4ccc(OC)cc4c3CCN1C(=O)C(CC(=O)NC/C=C(\C)CCC=C(C)C)C[C@@H]2C(=O)N1CCN(C(=O)c2ccco2)CC1 (stereo partly specified)	?	-5%	?	-16%	?	-4%
CCOC(=O)C1=C(CN2CCC(C)CC2)NC(=O)NC1c1ccc(OC(C)C)cc1 (stereo unspecified)	?	·	23µM*	·	?	-31%
Cc1cccc(C)c1NC(=O)C1(C)CCC(=O)N1C1CC1 (stereo unspecified)	-5%	22%	-2%	27%	8%	2%
CCC(CC)COC(=O)C(C#N)c1nc2ccccc2nc1N1CCOCC1 (stereo unspecified)	-5%	-11%	?	-11%	23µM*	-24%
O=C(Cn1cnc2ccccc2c1=O)N1CCN(c2ccccc2)CC1	16%	2%	8%	4%	-8%	-17%
Cc1ccc(NC(=O)N2CCc3c(sc4c3CCCC4)C2c2ccccc2)cc1F (stereo unspecified)	-16%	·	?	·	15µM*	-29%
Cc1ccc(S(=O)(=O)Nc2ccc3c(c2)CC(=O)N([C@H](C)CO)C[C@@H](C)[C@H](CN(C)Cc2ccc(-c4ccccc4)cc2)O3)cc1	11µM*	?	?	?	?	-93%
CCOC(=O)c1ccc(NC(=O)c2ccccc2N(C)S(=O)(=O)c2ccccc2)cc1	-2%	-9%	18µM*	-29%	?	-7%
COc1ccccc1N1CCN(C(=O)C2CCCN(S(=O)(=O)c3ccc4c(c3)oc(=O)n4C)C2)CC1 (stereo unspecified)	-23%	-3%	26µM*	-17%	8.2µM*	-12%
CCC(=O)OCC(=O)[C@@]1(OC(=O)CC)[C@H](C)C[C@H]2[C@H]3[C@H]([C@@H](O)C[C@@]21C)[C@@]1(C)C=CC(=O)C=C1C[C@H]3Cl	·	·	-28%[21.1 µM]	·	-29%[21.1 µM]	·
CC(C)=CCC/C(C)=C/CNC(=O)C[C@H]1C[C@H](C(=O)N2CCOCC2)[C@@]2(C)c3[nH]c4cc(CCC(=O)N(C)C)ccc4c3CCN2C1=O	?	-11%	23µM*	-8%	16µM*	-22%

Compound activity as filed in PubChem BioAssay.
